# In PubChem BioAssay AID1259412 (Laboratorio de Genomica e Expressao (LGE), UNICAMP, 2018):
# Assay: alternative oxidase inhibition and growth effect – profiling panel (AID 1259412);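 note: growth monitored over 72 h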
# Conditions: AOX-dependent respiration, O2 uptake; measured here: growth, AOX-dependent treatment condition; at 500 µM; stronger effect = lower value
row,SMILES,growth (% of control) [%]
1,O=C(Nc1cccc(C(F)(F)F)c1)c1cccc(I)c1,49.4
2,O=C(Nc1ccc(N2CCOCC2)cc1)c1cccc(F)c1,94.7
3,NC(=O)c1ccccc1NC(=O)c1ccccc1I,93.3
4,O=C(Nc1cccc(Cl)c1)c1cccc(I)c1,73
5,O=C(Nc1cccc(NC(=O)c2cccc(F)c2)c1)c1cccc(F)c1,113
6,O=C(Nc1cccc(Cl)c1)c1cccc(F)c1,17.8
7,O=C(Nc1cccc(OCc2ccccc2)c1)c1cccc(Br)c1,90.8
8,O=C(Nc1cccc(Cl)c1)c1ccccc1,46.9
9,O=C(Nc1ccccc1)c1cccc(F)c1,73.9
10,O=C(Nc1cccc(F)c1)c1cccc(Br)c1,23.1
11,COc1cc(NC(=O)c2cccc(F)c2)cc(OC)c1OC,92.8
12,Cc1cccc(C(=O)Nc2ccccc2)c1,50
13,Cc1cccc(C(=O)Nc2cccc([N+](=O)[O-])c2)c1,36.7
14,O=C(Nc1cccc(C(F)(F)F)c1)c1cccc(Cl)c1,37.9
15,N#Cc1cccc(C(=O)Nc2cccc(F)c2)c1,55.1
16,COc1cc(NC(=O)c2cccc(Br)c2)cc(OC)c1OC,90.6
17,COc1cc(NC(=O)c2ccccc2)cc(OC)c1OC,84.6

# Same assay, conditions: AOX-dependent respiration, O2 uptake; measured here: growth, control condition; at 500 µM
row,SMILES,growth (% of control) [%]
1,COc1cccc(C(=O)Nc2cccc(OCc3ccccc3)c2)c1,86.7
2,COc1cc(NC(=O)c2cccc(C#N)c2)cc(OC)c1OC,90.9
3,Cc1cccc(C(=O)NCc2ccc3c(c2)OCO3)c1,48.8
4,O=C(Nc1cccc(Br)c1)c1cccc(Br)c1,91.3
5,O=C(Nc1cccc(Br)c1)c1cccc(I)c1,98.1
6,Cc1cccc(C(=O)Nc2ccc(N3CCOCC3)cc2)c1,96
7,O=C(Nc1cccc([N+](=O)[O-])c1)c1ccccc1,103
8,COc1cc(NC(=O)c2cccc(Cl)c2)cc(OC)c1OC,78
9,N#Cc1cccc(C(=O)Nc2ccccc2)c1,89.5
10,O=C(Nc1cccc(Br)c1)c1ccccc1,71.6
11,COc1cccc(C(=O)Nc2ccccc2C(N)=O)c1,82.1
12,O=C(Nc1cccc(F)c1)c1cccc(I)c1,86.5
13,COc1cc(NC(=O)c2cccc(C)c2)cc(OC)c1OC,96.2
14,O=C(Nc1cccc(C(F)(F)F)c1)c1cccc(F)c1,35.2
15,O=C(Nc1cccc([N+](=O)[O-])c1)c1cccc(F)c1,120
16,O=C(Nc1cccc(Cl)c1)c1cccc(Br)c1,101
17,O=C(Nc1cccc(I)c1)c1ccccc1,91
18,O=C(Nc1cccc(OCc2ccccc2)c1)c1cccc(I)c1,57
19,O=C(Nc1cccc(NC(=O)c2cccc(I)c2)c1)c1cccc(I)c1,116
20,O=C(Nc1cccc(C(F)(F)F)c1)c1ccccc1,71.4

row,SMILES,growth (% of control) [%]
1,COc1cccc(C(=O)Nc2cccc(I)c2)c1,80
2,O=C(Nc1cccc(OCc2ccccc2)c1)c1cccc(F)c1,81.9
3,O=C(Nc1cccc(C(F)(F)F)c1)c1cccc(I)c1,83.8
4,O=C(Nc1ccc(N2CCOCC2)cc1)c1cccc(F)c1,90.8
5,NC(=O)c1ccccc1NC(=O)c1ccccc1I,82.7
6,O=C(Nc1cccc(Cl)c1)c1cccc(I)c1,88.6
7,O=C(Nc1cccc(NC(=O)c2cccc(F)c2)c1)c1cccc(F)c1,133
8,O=C(Nc1cccc(Cl)c1)c1cccc(F)c1,60.1
9,O=C(Nc1cccc(OCc2ccccc2)c1)c1cccc(Br)c1,93.9
10,O=C(Nc1cccc(Cl)c1)c1ccccc1,118
11,O=C(Nc1ccccc1)c1cccc(F)c1,101
12,O=C(Nc1cccc(F)c1)c1cccc(Br)c1,88
13,COc1cc(NC(=O)c2cccc(F)c2)cc(OC)c1OC,80.8
14,Cc1cccc(C(=O)Nc2ccccc2)c1,83.2
15,Cc1cccc(C(=O)Nc2cccc([N+](=O)[O-])c2)c1,80.2
16,O=C(Nc1cccc(C(F)(F)F)c1)c1cccc(Cl)c1,93.2
17,N#Cc1cccc(C(=O)Nc2cccc(F)c2)c1,107
18,COc1cc(NC(=O)c2cccc(Br)c2)cc(OC)c1OC,84.3
19,COc1cc(NC(=O)c2ccccc2)cc(OC)c1OC,76
